# Laboratory results taken from publication PMC8384837, “Expanding the binding specificity for RNA recognition by a PUF domain”.
# Where a chain is given by its changes, count along the chain named.
# Legend:
# Assay in all cases: yeast three-hybrid, YBZ-1, SC-Leu-His + 0.5 mM 3-AT, 4 days
# Conditions in all cases: tags: N-Gal4 AD-HA kept; label: inside an RPR1-promoter hybrid RNA with tandem MS2 sites; ssRNA
# PUM1 PUF domain R8-FFR = PUM1 PUF domain R8-FFR (Homo sapiens, UniProt Q14671 828-1176, N1122F;Y1123F;Q1126R)
# Method in brief: (§1)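 Pumilio-1 PUF domain libraries, randomized at the three base-contacting residues of each repeat, were co-expressed with matching RNA elements from a centromeric plasmid in strain YBZ-1, which carries a LexA–MS2 coat fusion and a HIS3 reporter. Transformants grew for four days on SC-Leu (input) or on SC-Leu-His + 0.5 mM 3-AT (selection), and the repeat regions were PCR-amplified and Illumina-sequenced. The interaction score is the log change in variant frequency from input to selection. That logarithm is base 2, with a pseudocount of 1 where a variant was absent.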
# PUM1 PUF domain R8-LFR = PUM1 PUF domain R8-LFR (Homo sapiens, UniProt Q14671 828-1176, N1122L;Y1123F;Q1126R)
# Method in brief: as §1
# PUM1 PUF domain R8-RWA = PUM1 PUF domain R8-RWA (Homo sapiens, UniProt Q14671 828-1176, N1122R;Y1123W;Q1126A)
# Method in brief: as §1
# PUM1 PUF domain R8-KYR = PUM1 PUF domain R8-KYR (Homo sapiens, UniProt Q14671 828-1176, N1122K;Q1126R)
# Method in brief: as §1
# PUM1 PUF domain R6-AYR = molecular target: T1, PUM1 PUF domain R6-AYR (Homo sapiens, UniProt Q14671 828-1176, N1043A;Q1047R)
# T1 sequence: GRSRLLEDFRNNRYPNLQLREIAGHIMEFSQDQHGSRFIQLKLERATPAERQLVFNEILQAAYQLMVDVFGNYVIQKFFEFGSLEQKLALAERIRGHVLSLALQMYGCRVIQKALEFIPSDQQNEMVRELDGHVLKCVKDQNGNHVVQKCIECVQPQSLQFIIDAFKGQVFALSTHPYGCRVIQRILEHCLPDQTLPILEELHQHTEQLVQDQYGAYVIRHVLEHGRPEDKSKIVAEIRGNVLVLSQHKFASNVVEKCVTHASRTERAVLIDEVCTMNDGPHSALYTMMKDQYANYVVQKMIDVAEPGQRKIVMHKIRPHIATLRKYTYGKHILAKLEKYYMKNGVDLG
# Method in brief: as §1
# PUM1 PUF domain R8-SYP = PUM1 PUF domain R8-SYP (Homo sapiens, UniProt Q14671 828-1176, N1122S;Q1126P)
# Method in brief: as §1
# PUM1 PUF domain R6-FYL = molecular target: T2, PUM1 PUF domain R6-FYL (Homo sapiens, UniProt Q14671 828-1176, N1043F;Q1047L)
# T2 sequence: T1 sequence with A216F, R220L
# Method in brief: as §1
# PUM1 PUF domain R6-IYC = molecular target: T3, PUM1 PUF domain R6-IYC (Homo sapiens, UniProt Q14671 828-1176, N1043I;Q1047C)
# T3 sequence: T1 sequence with A216I, R220C
# Method in brief: as §1
# PUM1 PUF domain R4-RVY = PUM1 PUF domain R4-RVY (Homo sapiens, UniProt Q14671 828-1176, N971R;H972V;Q975Y)
# Method in brief: as §1
# PUM1 PUF domain R5-FRN = PUM1 PUF domain R5-FRN (Homo sapiens, UniProt Q14671 828-1176, C1007F;Q1011N)
# Method in brief: as §1
# PUM1 PUF domain R5-YRR = PUM1 PUF domain R5-YRR (Homo sapiens, UniProt Q14671 828-1176, C1007Y;Q1011R)
# Method in brief: as §1
# PUM1 PUF domain R3-APS = PUM1 PUF domain R3-APS (Homo sapiens, UniProt Q14671 828-1176, C935A;R936P;Q939S)
# Method in brief: as §1
# PUM1 PUF domain R5-RYL = PUM1 PUF domain R5-RYL (Homo sapiens, UniProt Q14671 828-1176, C1007R;R1008Y;Q1011L)
# Method in brief: as §1
# PUM1 PUF domain R3-IWK = PUM1 PUF domain R3-IWK (Homo sapiens, UniProt Q14671 828-1176, C935I;R936W;Q939K)
# Method in brief: as §1
# PUM1 PUF domain R1-RRT = PUM1 PUF domain R1-RRT (Homo sapiens, UniProt Q14671 828-1176, S863R;Q867T)
# Sequence of PUM1 PUF domain R1-RRT (Q14671 828-1176 S863R/Q867T): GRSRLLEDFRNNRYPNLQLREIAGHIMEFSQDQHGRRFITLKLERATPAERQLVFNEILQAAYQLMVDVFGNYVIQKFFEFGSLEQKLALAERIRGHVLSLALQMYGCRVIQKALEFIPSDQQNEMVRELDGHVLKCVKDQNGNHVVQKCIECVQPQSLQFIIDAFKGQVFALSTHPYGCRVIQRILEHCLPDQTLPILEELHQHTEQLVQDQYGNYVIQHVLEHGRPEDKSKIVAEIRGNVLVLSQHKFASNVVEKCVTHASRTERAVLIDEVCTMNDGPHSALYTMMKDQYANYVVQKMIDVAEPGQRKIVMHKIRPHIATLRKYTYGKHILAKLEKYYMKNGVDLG
# Method in brief: as §1
# PUM1 PUF domain R3-TVE = PUM1 PUF domain R3-TVE (Homo sapiens, UniProt Q14671 828-1176, C935T;R936V;Q939E)
# Method in brief: as §1
# PUM1 PUF domain R5-GTE = PUM1 PUF domain R5-GTE (Homo sapiens, UniProt Q14671 828-1176, C1007G;R1008T;Q1011E)
# Method in brief: as §1
# PUM1 PUF domain R7-AVR = PUM1 PUF domain R7-AVR (Homo sapiens, UniProt Q14671 828-1176, S1079A;N1080V;E1083R)
# Method in brief: as §1
# PUM1 PUF domain R7-KRE = PUM1 PUF domain R7-KRE (Homo sapiens, UniProt Q14671 828-1176, S1079K;N1080R)
# Method in brief: as §1
# PUM1 PUF domain R7-QRK = PUM1 PUF domain R7-QRK (Homo sapiens, UniProt Q14671 828-1176, S1079Q;N1080R;E1083K)
# Method in brief: as §1
sequence,measurement,setting,value
GGCUAGAACUAGUGGAUCCCCCGGCGCCCGGCGGCUCGAGCCCGGGUAAGCGUAAAUAGUCUGCAUGCCGCCGGGCGCCAUGCCUGCAGGUCGACUCUAGAAAACAUG,binding signal,PUM1 PUF domain R8-FFR,4.67 log2 enrichment (interaction score)
same,binding signal,PUM1 PUF domain R8-LFR,4.59 log2 enrichment (interaction score)
same,binding signal,PUM1 PUF domain R8-RWA,4.94 log2 enrichment (interaction score)
same,binding signal,PUM1 PUF domain R8-KYR,6.62 log2 enrichment (interaction score)
GGCUAGAACUAGUGGAUCCCCCGGCGCCCGGCGGCUCGAGCCCGGGUAAGUGUAAAUAGUCUGCAUGCCGCCGGGCGCCAUGCCUGCAGGUCGACUCUAGAAAACAUG,binding signal,PUM1 PUF domain R8-FFR,4.42 log2 enrichment (interaction score)
same,binding signal,PUM1 PUF domain R6-AYR,6.13 log2 enrichment (interaction score)
same,binding signal,PUM1 PUF domain R8-SYP,4.16 log2 enrichment (interaction score)
same,binding signal,PUM1 PUF domain R6-FYL,3.73 log2 enrichment (interaction score)
same,binding signal,PUM1 PUF domain R8-LFR,4.31 log2 enrichment (interaction score)
same,binding signal,PUM1 PUF domain R6-IYC,3.57 log2 enrichment (interaction score)
same,binding signal,PUM1 PUF domain R4-RVY,5.94 log2 enrichment (interaction score)
same,binding signal,PUM1 PUF domain R8-RWA,4.01 log2 enrichment (interaction score)
same,binding signal,PUM1 PUF domain R5-FRN,1.74 log2 enrichment (interaction score)
same,binding signal,PUM1 PUF domain R5-YRR,1.76 log2 enrichment (interaction score)
same,binding signal,PUM1 PUF domain R3-APS,3.64 log2 enrichment (interaction score)
GGCUAGAACUAGUGGAUCCCCCGGCGCCCGGCGGCUCGAGCCCGGGUAAGUGUUAAUAGUCUGCAUGCCGCCGGGCGCCAUGCCUGCAGGUCGACUCUAGAAAACAUG,binding signal,PUM1 PUF domain R5-YRR,1.61 log2 enrichment (interaction score)
GGCUAGAACUAGUGGAUCCCCCGGCGCCCGGCGGCUCGAGCCCGGGUAAGUGUCAAUAGUCUGCAUGCCGCCGGGCGCCAUGCCUGCAGGUCGACUCUAGAAAACAUG,binding signal,PUM1 PUF domain R5-FRN,2.94 log2 enrichment (interaction score)
same,binding signal,PUM1 PUF domain R5-YRR,3.31 log2 enrichment (interaction score)
same,binding signal,PUM1 PUF domain R5-RYL,2.69 log2 enrichment (interaction score)
GGCUAGAACUAGUGGAUCCCCCGGCGCCCGGCGGCUCGAGCCCGGGUAAGUGUAAUUAGUCUGCAUGCCGCCGGGCGCCAUGCCUGCAGGUCGACUCUAGAAAACAUG,binding signal,PUM1 PUF domain R3-IWK,3.81 log2 enrichment (interaction score)
GGCUAGAACUAGUGGAUCCCCCGGCGCCCGGCGGCUCGAGCCCGGGUAAGUGUAAAUGGUCUGCAUGCCGCCGGGCGCCAUGCCUGCAGGUCGACUCUAGAAAACAUG,binding signal,PUM1 PUF domain R1-RRT,1.65 log2 enrichment (interaction score)
GGCUAGAACUAGUGGAUCCCCCGGCGCCCGGCGGCUCGAGCCCGGGUAAGUGUAAAUUGUCUGCAUGCCGCCGGGCGCCAUGCCUGCAGGUCGACUCUAGAAAACAUG,binding signal,PUM1 PUF domain R1-RRT,4.21 log2 enrichment (interaction score)
GGCUAGAACUAGUGGAUCCCCCGGCGCCCGGCGGCUCGAGCCCGGGUAAGUGUAAGUAGUCUGCAUGCCGCCGGGCGCCAUGCCUGCAGGUCGACUCUAGAAAACAUG,binding signal,PUM1 PUF domain R3-TVE,6.09 log2 enrichment (interaction score)
GGCUAGAACUAGUGGAUCCCCCGGCGCCCGGCGGCUCGAGCCCGGGUAAGUGUGAAUAGUCUGCAUGCCGCCGGGCGCCAUGCCUGCAGGUCGACUCUAGAAAACAUG,binding signal,PUM1 PUF domain R5-GTE,3.8 log2 enrichment (interaction score)
same,binding signal,PUM1 PUF domain R5-RYL,3.39 log2 enrichment (interaction score)
GGCUAGAACUAGUGGAUCCCCCGGCGCCCGGCGGCUCGAGCCCGGGUAAGUUUAAAUAGUCUGCAUGCCGCCGGGCGCCAUGCCUGCAGGUCGACUCUAGAAAACAUG,binding signal,PUM1 PUF domain R7-AVR,3.46 log2 enrichment (interaction score)
same,binding signal,PUM1 PUF domain R7-KRE,3.62 log2 enrichment (interaction score)
GGCUAGAACUAGUGGAUCCCCCGGCGCCCGGCGGCUCGAGCCCGGGUAAGUGUAAAUCGUCUGCAUGCCGCCGGGCGCCAUGCCUGCAGGUCGACUCUAGAAAACAUG,binding signal,PUM1 PUF domain R1-RRT,4.11 log2 enrichment (interaction score)
GGCUAGAACUAGUGGAUCCCCCGGCGCCCGGCGGCUCGAGCCCGGGUAAGUCUAAAUAGUCUGCAUGCCGCCGGGCGCCAUGCCUGCAGGUCGACUCUAGAAAACAUG,binding signal,PUM1 PUF domain R7-QRK,2.27 log2 enrichment (interaction score)
same,binding signal,PUM1 PUF domain R7-KRE,4.01 log2 enrichment (interaction score)
GGCUAGAACUAGUGGAUCCCCCGGCGCCCGGCGGCUCGAGCCCGGGUAAGUAUAAAUAGUCUGCAUGCCGCCGGGCGCCAUGCCUGCAGGUCGACUCUAGAAAACAUG,binding signal,PUM1 PUF domain R7-QRK,3.05 log2 enrichment (interaction score)
GGCUAGAACUAGUGGAUCCCCCGGCGCCCGGCGGCUCGAGCCCGGGUAAGUGCAAAUAGUCUGCAUGCCGCCGGGCGCCAUGCCUGCAGGUCGACUCUAGAAAACAUG,binding signal,PUM1 PUF domain R6-AYR,3.72 log2 enrichment (interaction score)
